# Experimental data as given in PubChem BioAssay (NCI).
# About 83,000 compounds went through this panel and 20% of them were active in at least one assay; those are over-represented in the sample as a whole.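 Each cell line was grown in a 96-well plate and treated with one concentration of compound for 48 hours. Values below 10 were considered active.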 Values without a mark were called inactive. Active and inactive are the calls of the source.
# Key:
# Experiment in all cases: NCI-60 one-dose screen, 48 h (100 = growth as untreated, 0 = no growth, -100 = all killed)
# Details in all cases: 10 µM unless noted
# HCT-15 colon = system: HCT-15 colon
# HT29 colon = system: HT29 colon
# SNB-75 CNS = system: SNB-75 CNS
# SNB-19 CNS = system: SNB-19 CNS
# U251 CNS = system: U251 CNS
# PC-3 prostate = system: PC-3 prostate
# UACC-62 melanoma = system: UACC-62 melanoma
# LOX IMVI melanoma = system: LOX IMVI melanoma
# SK-MEL-28 melanoma = system: SK-MEL-28 melanoma
# SK-MEL-2 melanoma = system: SK-MEL-2 melanoma
# EKVX NSCLC = system: EKVX NSCLC
# SN12C renal = system: SN12C renal
# UO-31 renal = system: UO-31 renal
# TK-10 renal = system: TK-10 renal
# ACHN renal = system: ACHN renal
# CAKI-1 renal = system: CAKI-1 renal
# A498 renal = system: A498 renal
# CCRF-CEM leukemia = system: CCRF-CEM leukemia
# MOLT-4 leukemia = system: MOLT-4 leukemia
Structure (SMILES),growth (HCT-15 colon),growth (HT29 colon),growth (SNB-75 CNS),growth (SNB-19 CNS),growth (U251 CNS),growth (PC-3 prostate),growth (UACC-62 melanoma),growth (LOX IMVI melanoma),growth (SK-MEL-28 melanoma),growth (SK-MEL-2 melanoma),growth (EKVX NSCLC),growth (SN12C renal),growth (UO-31 renal),growth (TK-10 renal),growth (ACHN renal),growth (CAKI-1 renal),growth (A498 renal),growth (CCRF-CEM leukemia),growth (MOLT-4 leukemia)
CSc1ccc(-c2n[nH]nc2-c2cc3ccccc3s2)cc1,28.7%,37.8%,44.5%,55.7%,32.6%,56.7%,47.5%,34.9%,59.5%,33%,73.2%,59.9%,52.3%,84.2%,64.7%,49.1%,46.8%,52.6%,10.1%
O=C(Oc1cccnc1)c1ccsc1Nc1ccnc(C(F)(F)F)c1,45.9%,4.26% (active),80.5%,97.7%,92.5%,83.8%,91.5%,21.9%,89.3%,72.6%,110%,55.2%,91.6%,94.8%,107%,72.7%,104%,23.7%,8.64% (active)
COc1cc2c(cc1-c1c(C)noc1C)ncc1nc(C3CCOCC3)n([C@@H](C)COC(F)F)c12,24.5%,18.8%,28.7%,56.6%,53.3%,39.2%,20.7%,24.2%,53.5%,76.4%,55.8%,66.5%,-38.3% (active),26.6%,36.9%,-11.1% (active),-6.79% (active),55.6%,48%
CSc1nc2c(c(=O)[nH]1)C1(C(=O)Nc3ccccc31)c1c(nc(SC)[nH]c1=O)N2,107%,112%,99.5%,106%,97.9%,107%,99.8%,102%,105%,105%,108%,102%,87.1%,110%,103%,103%,116%,109%,108%
CCCCN1CCCn2c1nc1c2c(=O)n(CCC)c(=O)n1CCC,106%,97.8%,74.2%,96.6%,91.8%,91.3%,85.4%,93.8%,103%,90.1%,97.2%,93.2%,76.8%,97.1%,88.4%,89.1%,80.2%,104%,103%
C=C1C(=O)O[C@H]2[C@H]1CC/C(COC(=O)c1cc3cc(OC)ccc3[nH]1)=C\CC[C@@]1(C)O[C@@H]21,-43.5% (active),-83.4% (active),-68.5% (active),-64.3% (active),-97.7% (active),-71.5% (active),-90.6% (active),-91% (active),-80.8% (active),-76.2% (active),-86.2% (active),-80.8% (active),-95.6% (active),-97% (active),-93.9% (active),-95.1% (active),-95.3% (active),-21% (active),-14.6% (active)
CCOC(=O)c1c(C)oc2ncnc(N3CCN(C(=O)COc4ccc(SC)cc4)CC3)c12,95.8%,95.3%,83%,97.9%,87.5%,82.2%,86.8%,90.5%,110%,95.4%,88.1%,94.9%,74.4%,103%,93.5%,82.7%,–,–,88.6%
CCOc1cc2ncc(C#N)c(Nc3ccc(OCc4cccc(F)c4)c(Cl)c3)c2cc1NC(=O)CC1CCSS1 (stereo not given),66.4%,17.6%,102%,81.5%,55.9%,-42.7% (active),71.6%,-35.3% (active),34.9%,25.9%,27.3%,46%,39.3%,38.6%,59.7%,43%,64%,–,-25.2% (active)
Nc1n[nH]c2ccc([C@@H]3Nc4cc5c(cc4[C@H]4C6CCC(C6)[C@@H]34)C(=O)NC5)cc12 (stereo not given in full),15.2%,12%,2.29% (active),28.2%,18.1%,16.8%,38.9%,18.2%,59.2%,48.8%,48.9%,38.4%,54.9%,89.3%,34.4%,40.5%,–,10.5%,14.7%
CC1=C[C@H]2c3c(c(O)c(O)c4oc5c(C)cccc5c(=O)c34)[C@H](c3cc(O)c(O)c4oc5c(C)cccc5c(=O)c34)[C@H]2C(C)(C)C1,12.5%,21%,-25.7% (active),15.2%,11.3%,10.1%,-43% (active),-85.8% (active),26.6%,20.9%,23.5%,10.6%,-27.2% (active),31.2%,12.2%,12.5%,–,10.8%,–
COc1cc(C)c(C2C(C#N)=C(N)Oc3n[nH]c(-c4cccs4)c32)cc1C(C)C (stereo not given),96.2%,98.9%,86.8%,103%,90.2%,95.3%,96.1%,98.6%,112%,102%,97%,103%,98.7%,98.2%,108%,–,93%,81.5%,–
CC[C@H]1OC(=O)[C@H](C)[C@@H](O[C@H]2C[C@@](C)(OC)[C@@H](O)[C@H](C)O2)[C@H](C)[C@@H](O[C@@H]2O[C@H](C)C[C@H](N(C)C)[C@H]2O)[C@](C)(O)C[C@H](C)CN(C)[C@H](C)[C@@H](O)[C@]1(C)O,97.1%,102%,80.8%,93.4%,94.8%,91%,98.3%,87%,114%,117%,86.5%,93.9%,78.9%,103%,96.5%,96.6%,–,–,103%
OCc1ccc(N2CCc3cccc(F)c3C2)cc1Cl,88.9% [0.1 µM],16.2% [0.1 µM],108% [0.1 µM],85.2% [0.1 µM],53.5% [0.1 µM],89.1% [0.1 µM],-11.2% [0.1 µM] (active),105% [0.1 µM],113% [0.1 µM],91.1% [0.1 µM],104% [0.1 µM],92.9% [0.1 µM],91.6% [0.1 µM],-0.0842% [0.1 µM] (active),108% [0.1 µM],63.5% [0.1 µM],-16.3% [0.1 µM] (active),–,100% [0.1 µM]
COc1ccc(/C=C/c2nc(-c3n[nH]c(=O)n3-c3ccccc3)c3ccccc3n2)cc1,93.8%,101%,81.7%,96.7%,99.5%,95.9%,87.2%,97.2%,106%,99.2%,94.6%,91.5%,79.8%,108%,102%,84%,–,90%,95%
CNc1ccc(-c2cc(=O)oc3ccc(Cl)cc23)cc1,14.9%,-2.77% (active),40.9%,22.7%,8.91% (active),12.8%,31.7%,24.1%,58.5%,33.7%,40.1%,29.9%,47.7%,50%,37%,34.4%,-3.47% (active),–,11.3%
Cc1nn(-c2cc(=O)[nH]c3ccc(Cl)cc23)c(N)c1C#N,103%,110%,61.2%,108%,102%,95.6%,98.8%,92.9%,115%,100%,92.3%,102%,70.7%,133%,99%,85.8%,–,101%,110%
